High-throughput results deposited in PubChem BioAssay by several laboratories.
S1P4 agonist: activates the human S1P4 receptor | O95977 | activation, % at 4.98 µM | actives 0.35% (n = 220,000) | S1P4-expressing cell line, agonist reporter assay; in the data active means activation above about 11%;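 further: 0% = DMSO vehicle and 100% = reference agonist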
S1P4 antagonist: human S1P4 receptor antagonism. O95977. S1P4-expressing cells, antagonist mode, reporter read-out. inhibition, % at 4.98 µM. actives 0.26% (n = 220,000); in the data active means inhibition above about 29%;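 further: 0% = wells stimulated with agonist and 100% = vehicle wells without agonist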
RAM inhibit: yeast RAM network inhibition; inhibition, % at 50 µM; AID 868; actives 1.8% (n = 190,000); S. cerevisiae dse1pr::URA3 reporter, 5-FOA growth OD615, 2 d; analog-sensitive cbk1-as2 kinase mutant strain;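 active means inhibition above a set limit, 3 SD over mean compound inhibition, cut at about 8.4% in these data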;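 further: 0% = DMSO-only wells with no growth and 100% = 10 µM 1-NA-PP1 full growth; inhibition rescues growth on 5-FOA so higher OD means more RAM inhibition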
ROMK primary: modulates human ROMK potassium channel activity | P48048 | Tet-inducible ROMK, thallium flux fluorescence; actives lie on both sides | B-score at 10 µM | actives 2% (n = 130,000);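 active means signal ratio slope over the read window, or its plate-corrected B-score, at least 3 SD from the plate mean, either direction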;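 further: B-score of the F/F0 ratio slope over 7 to 12 s after thallium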
KCC2 mod: KCC2 (human) Cl- transport modulation; Q9H2X9; KCC2 cells, thallium flux FluoZin-2 fluorescence; B-score of Tl+ flux slope (higher = more flux/activation; lower = inhibition) at 10 µM; actives 2.2% (n = 190,000); AID 1456;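 active means thallium flux slope and its plate-corrected score both differing from the plate sample mean at a set confidence after two filtering rounds, in either direction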;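 further: slope of fluorescence scaled to starting intensity during 10 to 20 s after thallium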
Target sequence (Q9H2X9 whole entry, looked up): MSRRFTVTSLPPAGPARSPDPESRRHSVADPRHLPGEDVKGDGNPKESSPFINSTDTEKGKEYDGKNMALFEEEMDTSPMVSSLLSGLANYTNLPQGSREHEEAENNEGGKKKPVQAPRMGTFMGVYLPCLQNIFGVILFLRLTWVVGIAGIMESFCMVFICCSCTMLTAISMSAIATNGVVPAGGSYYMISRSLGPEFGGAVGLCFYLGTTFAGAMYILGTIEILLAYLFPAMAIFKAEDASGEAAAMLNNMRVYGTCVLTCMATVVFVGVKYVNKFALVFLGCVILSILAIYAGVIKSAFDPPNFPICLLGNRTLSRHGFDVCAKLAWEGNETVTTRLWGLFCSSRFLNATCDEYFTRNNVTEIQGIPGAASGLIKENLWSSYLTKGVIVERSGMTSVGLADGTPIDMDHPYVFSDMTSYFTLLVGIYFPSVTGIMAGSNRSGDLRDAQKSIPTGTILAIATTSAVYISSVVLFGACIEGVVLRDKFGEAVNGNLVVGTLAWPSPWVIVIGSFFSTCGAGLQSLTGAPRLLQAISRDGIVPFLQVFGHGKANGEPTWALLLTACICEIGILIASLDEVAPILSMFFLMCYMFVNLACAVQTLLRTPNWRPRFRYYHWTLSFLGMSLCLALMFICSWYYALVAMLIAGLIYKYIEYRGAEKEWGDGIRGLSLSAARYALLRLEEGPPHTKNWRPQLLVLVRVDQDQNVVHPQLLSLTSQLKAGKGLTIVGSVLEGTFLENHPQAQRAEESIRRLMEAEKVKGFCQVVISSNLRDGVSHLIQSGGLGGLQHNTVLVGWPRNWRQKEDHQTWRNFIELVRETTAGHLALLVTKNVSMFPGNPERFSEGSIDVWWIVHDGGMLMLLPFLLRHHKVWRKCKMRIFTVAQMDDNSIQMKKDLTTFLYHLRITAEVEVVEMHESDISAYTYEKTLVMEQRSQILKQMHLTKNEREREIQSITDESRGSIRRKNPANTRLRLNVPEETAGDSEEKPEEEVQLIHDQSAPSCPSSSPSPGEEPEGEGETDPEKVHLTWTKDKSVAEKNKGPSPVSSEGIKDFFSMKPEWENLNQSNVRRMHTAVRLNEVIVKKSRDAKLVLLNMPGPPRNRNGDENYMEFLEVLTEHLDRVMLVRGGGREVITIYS
S1P3 antag: blocks the human S1P3 receptor. inhibition, % at 4.98 µM. Q99500. AID 485. CHO S1P3 NFAT-BLA reporter, FRET fluorescence, antagonist mode. actives 0.27% (n = 170,000);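 active means inhibition above the plate cutoff, the mean inhibition of test wells on that plate plus 3 SD, cut at about 28% in these data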;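 further: cells challenged with S1P at its EC80 of 0.8 µM; blue over green emission ratio from cleaved BLA substrate after 4 h stimulation; 0% = S1P-stimulated wells and 100% = unstimulated DMSO-only wells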
KCC2 secondary: confirmation of human KCC2 transport modulators. normalised thallium flux (F/F0 slope) at 10 µM. HEK293-KCC2, thallium flux, FluoZin2 fluorescence; hits give high values. shares compounds with KCC2 mod. actives 15% (n = 3,700);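 active means thallium flux slope above the same plate's solvent-only control mean plus 3 SD; inconclusive means the two replicate wells disagree; inactive means no significant difference from solvent-only control wells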
KCC2 bumet counter: thallium flux despite bumetanide block in KCC2 cells, secondary assay 3. normalized thallium flux at 10 µM. actives 49% (n = 3,700). HEK293-KCC2 + bumetanide/ouabain, thallium flux FluoZin2; hits give high values. shares compounds with KCC2 mod. AID 1714;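 active means thallium entry rate above the same plate's blocked-transporter control wells by more than 3 SD; inconclusive means the two repeat wells disagree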;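 further: raw slope of fluorescence over initial fluorescence between 10 and 20 s after thallium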
KCC2 sec2: confirmation of human KCC2 transport modulators; normalized thallium flux at 10 µM; shares compounds with KCC2 mod; actives 23% (n = 3,700); HEK293-KCC2, thallium flux FluoZin2 fluorescence; actives lie on both sides; F/F0 rise rate, 10–20 s post-thallium; AID 1715;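 active means thallium flux slope more than 3 SD above or below the plate's solvent-only control mean, mostly below; inconclusive means the two repeat wells disagreed; inactive means no significant shift from solvent-only controls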;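 further: raw slope with 0.1% DMSO as baseline and bumetanide as block control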
HEK293 Tl flux: counter-screen for KCC2 modulators: effect in parental HEK293 cells; shares compounds with KCC2 mod; thallium flux FluoZin2, ouabain; baseline-ratio fluorescence slope, 10–20 s after thallium; thallium flux rate (normalised fluorescence) at 10 µM; actives 46% (n = 3,700); AID 1716;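 active means thallium flux rate significantly above the same plate's solvent-only control wells, beyond their mean plus 3 SD; inconclusive means the two replicate wells gave conflicting results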
KCC2 ouabain: KCC2 (human) modulation, ouabain retest. actives 48% (n = 3,700). raw Tl+ flux slope (below DMSO = inhibition, above = activation) at 10 µM. shares compounds with KCC2 mod. HEK293-KCC2, thallium flux FluoZin2 fluorescence; bidirectional: low = inhibitor, high = activator;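 active means thallium flux slope beyond 3 SD from same-plate DMSO control mean in most replicates, usually higher, sometimes lower; inconclusive means repeat tests gave conflicting results; inactive means no significant difference from controls in most replicates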;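 further: slope of initial-normalized fluorescence between seconds 10 and 20 after thallium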
HEK293 Tl flux2: counter-screen for KCC2 modulators: effect in parental HEK293 cells; thallium flux slope at 10 µM; actives 33% (n = 3,700); thallium flux FluoZin-2 fluorescence slope; shares compounds with KCC2 mod;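 active means thallium flux slope above the same plate's solvent-control mean plus 3 SD in both duplicate wells; inconclusive means duplicate wells that disagreed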;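 further: run without ouabain in cells lacking the KCC2 cotransporter; slope of fluorescence scaled to its starting value between 10 and 20 s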
Active calls of the source: *; u = inconclusive; x = no result shown. Hits are enriched below; roughly 5.1% of the tested compounds scored in any of these assays.

SMILES	S1P4 agonist	S1P4 antagonist	RAM inhibit	ROMK primary	KCC2 mod	S1P3 antag	KCC2 secondary	KCC2 bumet counter	KCC2 sec2	HEK293 Tl flux	KCC2 ouabain	HEK293 Tl flux2
CC(=O)c1cnc2n(c1=O)CCS2	2	-9	3	0.025	1.6	-11	x	x	x	x	x	x
CC(C)(C)NC(=O)C(=O)NNC(=O)c1cccc(Br)c1	0	-30	0	0.21	33*	2	0.0096*	0.054*	0.047*	0.047*	0.05*	0.028*
COC(=O)c1c(-c2c(Cl)cccc2Cl)noc1C(=O)NNC(=O)N(C)C	1	-9	x	-0.23	0.23	-11	x	x	x	x	x	x
Nc1nnc(SCC(=O)NN2C(=O)NC3(CCCCC3)C2=O)s1	0	-15	0	0.37	-0.0077	2	x	x	x	x	x	x
O=C(CSc1ncccc1-c1nc2ccccc2[nH]1)N1CCN(c2ccccc2F)CC1	0	-2	5	x	-4*	-9	0.006	0.005	0.025*	0.0072	u	0.0099
COCCNc1nc2nonc2nc1N(C)Cc1cccc2cnccc12	0	6	-1	x	-3.1*	-7	0.0066	0.0049	0.028	0.0079	u	0.011
Cc1ccc(C(=O)N(CN2CCCC2=O)c2ccccc2)cc1C	2	-16	2	0.17	x	-16	0.0086	0.0064	0.028	0.0073	0.02	0.0098
CC(C)CCn1c(COc2ccccc2)n[nH]c1=S	-2	-13	2	-0.76	6.2*	4	0.0096	0.03*	0.029	0.014*	0.026	0.011*
CCNC(=S)N=Nc1c(O)n(Cc2ccc(Cl)cc2)c2ccccc12	2	15	5	0.11	14*	9	0.012*	0.071*	0.03	0.03*	0.041*	0.011*
Cc1csc(NC(=O)C2CC(=O)N(Cc3ccco3)C2)n1 (stereo unspecified)	-1	-8	2	0.48	2.8*	-31	0.0058	0.0046	0.03	0.0078	0.019	0.0098
COc1cc2c(cc1NC(=O)CSc1ccc(C)cc1)oc1ccccc12	1	-17	4	x	x	x	x	x	x	x	x	x
O=C(Nc1nc(SCc2ccc(F)cc2)ns1)c1ccco1	-1	9	6	-0.4	-3.7*	-12	0.0059	u	0.021*	u	0.012*	0.011
CC/C(=N\NC(N)=O)c1ccc(OC(F)F)cc1	1	-2	x	x	-0.65	-9	x	x	x	x	x	x
S=c1[nH]nc(COc2ccc(Cl)cc2)n1Cc1ccco1	0	-17	3	-0.12	10*	-12	0.0096	0.057*	0.029	0.012*	0.028*	u
Cn1c(SCc2c(Cl)cccc2Cl)nnc1-c1cccs1	-2	-9	0	x	-4.6*	-31	0.0076	0.0039	0.027	u	u	0.0093
Cc1nc(NC(=O)/C=C/c2ccccc2)n[nH]1	1	0	2	-0.013	-0.19	2	x	x	x	x	x	x
COC(=O)c1cccc(C23CC4(C2)[C@H](CN(Cc2cccnc2)[C@@H]4c2ccccc2)C3c2ccccc2)c1 (stereo partly specified)	x	x	x	x	0.54	x	x	x	x	x	x	x
CCOc1cccc(C(=O)NC(=S)Nc2ccc3c(c2)OCCO3)c1	0	-8	5	0.063	7.4*	-20	0.018	0.012*	0.032	0.012*	0.019	0.014*
COC(=O)c1ccc(CSc2nc3ccccc3c(=O)n2CC(C)C)o1	-1	-8	9.1*	x	7.6*	x	0.0074	0.018*	0.035	0.017*	u	0.017*
Cc1cccc(-c2nnc(NC(=O)c3ccc(Cl)cc3)o2)c1	1	-19	2	x	91*	5	0.07*	0.16*	0.077*	u	0.12*	0.072*
Cc1cc(C)n2cc(CSc3ncn[nH]3)nc2n1	-1	-4	0	x	0.38	-25	x	x	x	x	x	x
CC(NCc1ccc(S(N)(=O)=O)cc1)C(=O)N1c2ccccc2CC1C (stereo unspecified)	0	-16	x	x	0.72	8	x	x	x	x	x	x
CNC(=S)N(Cc1ccc(OC)cc1)C1CC(=O)N(c2ccc(C(=O)OC)cc2)C1=O (stereo unspecified)	0	-13	1	x	1.5	-16	x	x	x	x	x	x
CCOC(=O)N1CCN(C(=O)c2ccc(OC(C)=O)cc2)CC1	-1	-9	0	x	0.68	8	x	x	x	x	x	x
CC(=O)NNC(=S)NC(=O)C(c1ccccc1)c1ccccc1	0	2	0	-1.6	-1.4	-21	x	x	x	x	x	x
SMILES	S1P4 agonist	S1P4 antagonist	RAM inhibit	ROMK primary	KCC2 mod	S1P3 antag	KCC2 secondary	KCC2 bumet counter	KCC2 sec2	HEK293 Tl flux	KCC2 ouabain	HEK293 Tl flux2
Fc1ccc(F)c(C2=NNC(=Nc3ccccc3F)SC2)c1	6	-2	1	0.92	5.9*	1	0.0067	0.011*	0.034	0.011*	0.026*	0.014*
COc1cccc(/C(O)=C/c2nc3ccc(C(=O)NCCc4ccc(Cl)cc4)cc3[nH]c2=O)c1	3	-13	6	x	-1.5	8	x	x	x	x	x	x
CCOC(=O)c1sc2nc[nH]c(=O)c2c1C	2	-8	0	-0.071	5.8*	x	0.0084	0.0064	0.03	0.0076	0.023	u
Cc1cccc(Cc2cnc(N3C(=N)SC(C)C3=O)s2)c1 (stereo unspecified)	0	28	2	2.4	6*	-10	0.017*	0.068*	0.035	0.029*	0.04*	0.014*
COCCN1CCN(Cc2cn[nH]c2-c2cc3ccccc3o2)CC1	2	-2	-1	-0.071	x	1	x	x	x	x	x	x
COc1ccc(C(=O)N2N=C(c3ccccc3)CC2(O)C(F)(F)F)cc1 (stereo unspecified)	0	-6	5	2.1	11*	-7	0.0054	0.017*	0.035	0.014*	0.026*	0.017*
CCOc1cc(C2NC(=S)NC(C)=C2C(=O)Nc2ccccc2)ccc1O (stereo unspecified)	0	-14	x	x	0.017	-11	x	x	x	x	x	x
Cc1nn2c([nH]c(=O)c3ccccc32)c1C=O	-1	-8	-1	x	3.4*	x	0.01	0.01*	0.032	u	u	0.0091
